Measured potencies and affinities stand elsewhere. Calls of active or inactive are those of the source.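 How the source made its calls: active means a dose-response curve fit returns a half-maximal inhibitory concentration, extrapolated values included; inactive means the fit returns no such concentration.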
These compounds were tested against HMG-CoA reductase [Enterococcus faecalis] (UniProt Q9FD70) (assay: inhibitors of E. faecalis class II HMGR, confirmation, biochemical, Enterococcus faecalis (AID 1233)). Conditions: purified E. faecalis HMGR, NADPH absorbance 340 nm kinetics; series mostly up to 100 µM.

outcome, inactive:
COc1cc(C#N)ccc1OCC(=O)c1ccc2c(c1)OCCO2, O=C(N/N=C/c1cc(Br)cc(Br)c1O)c1cccc(N2CCCC2=O)c1, Cc1cc(SCn2nnc3ccccc3c2=O)nc2ccccc12, CC(C)OC(=O)CC(NC(=O)OC(C)(C)C)c1ccccc1 (stereo not drawn), O=[N+]([O-])c1ccc(Cl)c(-c2ccc(/C=N/c3c(-c4ccco4)nc4ccccn34)o2)c1, NCCc1nnc(SCc2ccc(F)cc2)o1, CCCn1c(=S)[nH]c2ccccc2c1=O, Cc1cc(=O)[nH]c(N/N=C/c2ccc(N(C)C)cc2)n1, CC(=O)Nc1ccc(S(=O)(=O)N2CCCC2C(=O)O)cc1 (stereo not drawn), CC(=O)c1cccc(NC(=O)Nc2csc3c2CCCC3)c1, CC1(C)CC(CCC(=O)Nc2ccccc2Cl)C(=O)O1 (stereo not drawn), CCN(C(=O)Cn1cc(C(F)(F)F)ccc1=O)c1c(N)n(Cc2ccccc2)c(=O)[nH]c1=O, COc1cc(NC(=O)c2cc3nc(-c4ccccc4)cc(-c4ccccc4)n3n2)cc(OC)c1OC, Cc1ccc(S(=O)(=O)N(C)C)cc1NC(=O)COC(=O)CCC(=O)c1cccs1, O=C(COc1ccccc1C(=O)N/N=C\c1ccc(O)c(O)c1)N/N=C/c1ccc(O)c(O)c1, O=C1CC(=O)N(Cc2ccco2)C(=S)N1, COc1ccccc1CNC(=O)C1CCCN(S(=O)(=O)c2c(C)[nH]c(=O)[nH]c2=O)C1 (stereo not drawn), NNc1nc2c(Cl)ccc(Cl)c2s1, CCCS(=O)(=O)N1CCN(C(=O)c2ccc(-c3ccccc3)cc2)CC1, O=C(COCc1nc2ccccc2c(=O)[nH]1)NCC1CCCCC1, CCCCOc1ccccc1NC(=O)CC1SC(=NCC)N(CC)C1=O (stereo not drawn), CCCCN(C(=S)Nc1cccc(C)c1C)c1c(N)n(CCC)c(=O)[nH]c1=O, O=C(CCCN1C(=O)/C(=C\c2cccs2)SC1=S)Nc1ccccn1, COC(=O)C(C)n1cnc2c(nnn2-c2ccc(OC)cc2)c1=O (stereo not drawn), COc1ccc(Nc2nc3c(C)cccn3c(=O)c2C=NCc2ccccc2)cc1, Cc1cc(-c2ccccc2)nc(SCC(=O)N2CCCC2)n1, C/C(=N\Nc1ccc(C(=O)O)cc1)c1ccc(-n2ccnc2)cc1, Cc1ccc(S(=O)(=O)N(C)Cc2ccc(-c3nnco3)cc2)cc1, CC(C)(C)C(=O)N1CCC[C@H]1C(O)(c1ccccc1)c1ccccc1, COc1ccc(C2C(C(C)=O)=C(Nc3ccccc3)CC(C)(O)C2C(C)=O)cc1OC (stereo not drawn), c1ccc(-c2ccnc3nc(N4CCN(c5ccccc5)CC4)nn23)cc1, Cc1ccc(C(=O)c2c(NC(=O)c3ccccc3)sc(C)c2C)cc1, Cc1nc(NC(=O)COC(=O)CCS(=O)(=O)c2ccccc2Cl)c(Cl)cc1Cl, COc1ccc(CC(=O)OCc2cc(=O)n3cc(Br)ccc3n2)cc1OC, CCOC(=O)c1ccc(Nc2nc(C(=O)OCC)nc3ccccc23)cc1, Cn1cnnc1Sc1ccc(C(=O)OCC(=O)NC2CC2)cc1[N+](=O)[O-], CC(C)(C)Cc1nnc(NS(=O)(=O)c2ccccc2)s1, COC(=O)C1=C(C)NC(C)=C(C(=O)OC)C1C1CC=CCC1 (stereo not drawn)
